The list is not random: actives were taken first. Their share in the collection is about 1.4%.
HTR5A ag = HTR5A agonists in luminescence cell assay, primary screen, counter-screen for OPRM1-OPRD1 heterodimer agonist project, full-deck HTS | 5-hydroxytryptamine receptor 5A (Homo sapiens), P47898 | cell-based | activation, % at 9.3 µM | 0.61% of 340,000 active; in the data active means activation mostly above about 9.5%, no sharp cut-off; inactive means mostly below about 7.6%;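 further: 0% = cells with vehicle only and 100% = reference agonist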
Target sequence (P47898 whole entry, looked up): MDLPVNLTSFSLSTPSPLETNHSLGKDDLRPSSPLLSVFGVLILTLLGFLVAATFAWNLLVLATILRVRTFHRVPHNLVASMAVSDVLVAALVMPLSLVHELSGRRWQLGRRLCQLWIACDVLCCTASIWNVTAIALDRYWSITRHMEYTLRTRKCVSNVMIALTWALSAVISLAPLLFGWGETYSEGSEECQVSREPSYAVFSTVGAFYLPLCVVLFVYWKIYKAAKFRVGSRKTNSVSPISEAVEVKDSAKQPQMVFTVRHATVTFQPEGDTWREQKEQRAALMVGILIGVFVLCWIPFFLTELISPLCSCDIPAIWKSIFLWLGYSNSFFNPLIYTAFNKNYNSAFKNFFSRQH
MOR-DOR ag = agonists of OPRM1-OPRD1 heterodimerization, primary screen, cell-based, luminescence; 0.3% of 340,000 active; cells; Mu-type opioid receptor (Homo sapiens) + Delta-type opioid receptor (Homo sapiens), …; activation, % at 9.3 µM;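 further: 0% = vehicle-treated cells and 100% = reference agonist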
OPRM1-OPRD1 inv = inverse agonists of MOR-DOR heterodimerization, primary screen, cell-based, luminescence; Mu-type opioid receptor (Homo sapiens) + Delta-type opioid receptor (Homo sapiens), …; cell-based MOR-DOR heterodimer luminescence, inverse agonism; inhibition, % at 9.3 µM; 0.21% of 340,000 active; in the data active means inhibition above about 22%, passing the limit was not always enough;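 further: 0% = cells with DMSO and 100% = wells without cells with DMSO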
beta cell repl = inducers of MIN6 beta-cell proliferation, primary screen, ATP luminescence, uHTS; MIN6 cells proliferation, ATPlite luminescence, 48 h; cells starved in 0.2% serum; 100% = growth in 10% serum; proliferation, % at 10 µM; 0.29% of 330,000 active;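 active means compounds whose signal lies at least 3.5 SD above the mean of all wells on their plate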;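 further: 0% = DMSO-treated cells in low-serum medium and 100% = 10% serum control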
HTR5A inv ctr = HTR5A inverse agonists in luminescence cell assay, primary screen, counter-screen for OPRM1-OPRD1 heterodimer inverse agonist project, full-deck HTS; HTR5A cell line, inverse agonism; inhibition, % at 9.3 µM; 0.083% of 340,000 active; in the data active means inhibition mostly above about 23%, no sharp cut-off; inactive means mostly below about 18%;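 further: 0% = cells with DMSO and 100% = no-cell wells with DMSO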
pCIP destab = p/CIP-EGFP fusion destabilizers, primary screen, fluorescence, F442A cells; Q05BA5; 16 h; decrease of EGFP signal, % at 10 µM; 0.01% of 290,000 active; AID 1984, 2009;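 active means EGFP signal decrease of at least 30% at 10 µM or well 3 SD below plate mean, unless failing retest; inactive means the rest, including hits failing retest or dose response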
OPRM1-D1 ag cf = agonists of MOR-DOR heterodimerization, confirmation, cell-based, luminescence. shares compounds with MOR-DOR ag. cells, luminescence complementation. activation, % at 9.3 µM. 45% of 830 active;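 further: 0% = vehicle-treated cells and 100% = reference agonist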
HTR5A ag counter = HTR5A agonists in cells, counter-screen for OPRM1-OPRD1 heterodimer agonist project, cell-based, luminescence. shares compounds with MOR-DOR ag. HTR5A agonist counterscreen. activation, % at 9.3 µM. 8% of 830 active. AID 504905, 2011; in the data active means activation above about 17%;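 further: 0% = vehicle-treated cells and 100% = reference agonist response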
MOR-DOR inv conf = inverse agonists of MOR-DOR heterodimerization, confirmation, cell-based, luminescence. inhibition, % at 9.3 µM. 20% of 580 active. AID 504900, 2011. cells expressing OPRM1/OPRD1 heterodimer. shares compounds with OPRM1-OPRD1 inv; in the data active means inhibition above about 32%;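 further: 0% = cells with DMSO and 100% = wells lacking cells with DMSO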
HTR5A inv count = HTR5A inverse agonists, counter-screen for OPRM1-OPRD1 inverse agonist project, cell-based, luminescence; shares compounds with OPRM1-OPRD1 inv; HTR5A-expressing cells, inverse agonism; inhibition, % at 9.3 µM; 580 tested, under 10 active; AID 504914, 2011; call rule not given here;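 further: 0% = cells with DMSO and 100% = no-cell wells with DMSO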
* hit, by the source's call. Unless noted, no stated cut-off is given here; in the data, active means activation above about 18%; inactive means the rest.

What do the screens show for `C=CCn1c(O)c(C=NCCN2CCOCC2)c(=O)[nH]c1=S`?
HTR5A ag: -2.5; MOR-DOR ag: -0.8; OPRM1-OPRD1 inv: 3.9; beta cell repl: -1.5; HTR5A inv ctr: 6.4; pCIP destab: -9.9

Results for CCOP(=O)(OCC)C(O)c1ccc(N(C)C)cc1 (configuration not stated) ?
HTR5A ag: -0.2; MOR-DOR ag: -2.7; OPRM1-OPRD1 inv: 13.7; beta cell repl: 1.1; HTR5A inv ctr: -0.5; pCIP destab: -131.9

How did ON1C2CCCCC2N(O)C1c1ccccc1F (configuration not stated) do in these assays?
HTR5A ag: -3.0; MOR-DOR ag: -9.4; OPRM1-OPRD1 inv: 54.4*; beta cell repl: -1.4; HTR5A inv ctr: 8.9; pCIP destab: -8.5; MOR-DOR inv conf: -472.1; HTR5A inv count: -63.2

Results for Cc1ccc(-n2cc(CNC(C)Cc3cnccn3)c(-c3cccc(C)c3)n2)cc1 (configuration not stated) ?
HTR5A ag: 1.1; MOR-DOR ag: 42.0*; OPRM1-OPRD1 inv: -219.8; beta cell repl: -5.2; HTR5A inv ctr: -3.1; pCIP destab: 0.9; OPRM1-D1 ag cf: 15.6; HTR5A ag counter: 9.5

What do the screens show for `Cc1ccc(C[n+]2c(-c3ccc(C)cc3)cc(-c3ccc(C)cc3)cc2-c2ccc(C)cc2)cc1`?
HTR5A ag: 23.3*; MOR-DOR ag: 68.4*; OPRM1-OPRD1 inv: -374.5; beta cell repl: -7.0; HTR5A inv ctr: -59.1; OPRM1-D1 ag cf: 11.2; HTR5A ag counter: 10.6

Results for OCC1CN1C1CCCCC1 (configuration not stated) ?
HTR5A ag: 3.3; MOR-DOR ag: -3.8; OPRM1-OPRD1 inv: 19.2; HTR5A inv ctr: -12.8

How did CC1(O)CCC2C3CCC4=CC(=O)CCC4(C)C34OC4CC21C (configuration not stated) do in these assays?
HTR5A ag: -0.3; MOR-DOR ag: -4.2; OPRM1-OPRD1 inv: 20.3; HTR5A inv ctr: 1.4

Results for CN1Cc2cnnn2-c2ccccc2C1c1ccccc1 (configuration not stated) ?
HTR5A ag: -3.2; MOR-DOR ag: -3.2; OPRM1-OPRD1 inv: 14.9; HTR5A inv ctr: 11.1

What do the screens show for `Cn1cc[n+](C)c1P(=S)(c1ccccc1)c1ccccc1`?
HTR5A ag: -6.8; MOR-DOR ag: 39.5*; OPRM1-OPRD1 inv: -217.6; beta cell repl: 0.4; HTR5A inv ctr: 18.9; pCIP destab: 9.0; OPRM1-D1 ag cf: 5.3; HTR5A ag counter: 14.6

How did CC(=O)O[C@H]1[C@H]2O[C@]23[C@@H]2CC[C@]4(O)C[C@@H](O)CC[C@]4(C)C2CC[C@]3(C)[C@H]1c1ccc(=O)oc1 (some centres not stated) do in these assays?
HTR5A ag: 33.2*; MOR-DOR ag: 75.3*; OPRM1-OPRD1 inv: -405.7; beta cell repl: -0.7; HTR5A inv ctr: -110.8; OPRM1-D1 ag cf: 300.9*; HTR5A ag counter: 2.0

How did C[C@H]1CCC[C@@H](O)CCC/C=C/c2cc(O)cc(O)c2C(=O)O1 do in these assays?
HTR5A ag: -1.8; MOR-DOR ag: -0.4; OPRM1-OPRD1 inv: 2.1; beta cell repl: -1.6; HTR5A inv ctr: -4.1; pCIP destab: 18.7

How did C[C@H]1CCC/C=C/C2C[C@H](O)CC2[C@H](O)/C=C/C(=O)O1 (some centres not stated) do in these assays?
HTR5A ag: 1.0; MOR-DOR ag: -7.0; OPRM1-OPRD1 inv: 38.5*; beta cell repl: -8.2; HTR5A inv ctr: -2.5; pCIP destab: 17.3; MOR-DOR inv conf: 18.6; HTR5A inv count: -2.6

How did CC1CCC/C=C/C2CC(O)CC2C(O)/C=C/C(=O)O1 (configuration not stated) do in these assays?
HTR5A ag: 0.4; MOR-DOR ag: -6.5; OPRM1-OPRD1 inv: 38.2*; beta cell repl: -3.0; HTR5A inv ctr: -29.0; pCIP destab: 1.7; MOR-DOR inv conf: 14.3; HTR5A inv count: -2.9

What do the screens show for `C[C@]12CC[C@H]3C(CCC4(O)CC(O)CC[C@]34C=O)C1=CC[C@H]2c1ccc(=O)oc1` (some centres not stated)?
HTR5A ag: 23.3*; MOR-DOR ag: 67.1*; OPRM1-OPRD1 inv: -302.9; beta cell repl: 0.5; HTR5A inv ctr: -82.4; pCIP destab: -2.7; OPRM1-D1 ag cf: 32.7*; HTR5A ag counter: 23.4*

Results for COCCCn1c(N)c(C(=O)OCCOC)c2nc3ccccc3nc21 ?
HTR5A ag: -2.6; MOR-DOR ag: -4.7; OPRM1-OPRD1 inv: 19.7; beta cell repl: -1.7; HTR5A inv ctr: 6.6; pCIP destab: -15.9

How did O=C1Nc2ccc(Br)cc2C(c2ccc(Cl)cc2)=NC1O (configuration not stated) do in these assays?
HTR5A ag: 2.5; MOR-DOR ag: -0.1; OPRM1-OPRD1 inv: 0.3; beta cell repl: -4.0; HTR5A inv ctr: -9.6; pCIP destab: -12.5

How did CCOC(=O)c1c(NS(=O)(=O)c2ccccc2)n(CCCOC)c2nc3ccccc3nc12 do in these assays?
HTR5A ag: -3.2; MOR-DOR ag: -9.5; OPRM1-OPRD1 inv: 45.9*; beta cell repl: -0.5; HTR5A inv ctr: -29.0; pCIP destab: -5.3; MOR-DOR inv conf: -51.3; HTR5A inv count: -117.8

Results for N=c1c[n+](CC23CC4CC(CC(C4)C2)C3)[n-]o1 ?
HTR5A ag: 4.1; MOR-DOR ag: 23.7*; OPRM1-OPRD1 inv: -109.2; beta cell repl: 1.4; HTR5A inv ctr: -4.5; pCIP destab: -16.0; OPRM1-D1 ag cf: 35.9*; HTR5A ag counter: 2.2
